Screening results deposited in PubChem by National Center for Advancing Translational Sciences (NCATS).
DT40 TDP1 no CPT = qHTS for Inhibitors of human tyrosyl-DNA phosphodiesterase 1 (TDP1): qHTS in cells in absence of CPT. DT40 Tdp1-/- hTDP1 cells, no CPT, ATP luminescence, 48 h. Potency, µM (top dose mostly 46.2 µM), without a hit: at the highest dose activity change, negative = growth inhibition, hits mostly inhibitors. 420,000 compounds, 15% hits; note: potency is the fitted concentration of half-maximal effect; nearly all actives have a fitted effect of over 55% in size
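Chicken DT40 Tdp1-/- cells complemented with human TDP1, screened without camptothecin (DMSO vehicle only), 400 cells/well. Compounds pin-transferred, cells incubated at 37 °C for at least 48 hr. Growth read as ATP-dependent luminescence (CellTiter-Glo, 30 min at RT).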
ELG1 repair inh = ELG1-dependent DNA repair inhibition; HEK293T ELG1-luciferase reporter, luminescence, 16 h; DNA damage induced by 5-fluorouridine; 330,000 compounds, 2.3% hits; AID 504467; Potency, µM (series often up to 46.1 µM), inactives show at the top dose activity change, negative = inhibition, usual class: inhibitors; note: potency is the fitted concentration of half-maximal effect; nearly all actives have a fitted effect of over 55% in size
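Quantitative HTS, concentration-response format. 2,000 cells/well co-treated with 5-fluorouridine and compound, 16 hr in 5% CO2 at 37 °C; ONE-Glo luminescence read after 30 min.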
HT1080NT lethal = kills 2HG-producing HT-1080-NT fibrosarcoma cells | HT-1080-NT fibrosarcoma viability, CellTiter-Glo ATP luminescence, 48 h | Potency, µM (highest dose often 46.1 µM), inactives show at the highest dose activity, negative = less viability, usual class: cytotoxic | 360,000 compounds, 1.6% hits | AID 686970;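 note: NT is the 2HG producing partner of a matched IDH1 knockdown line; potency is the fitted concentration of half-maximal effect; 0% = DMSO-treated cells and -100% = media-only wells without cells; nearly all actives have a fitted effect of over 55% in size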
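Fibrosarcoma NT cells, 750 per well in 5% FBS RPMI, were exposed to compound for 48 hours. Viability: CellTiter-Glo luminescence.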
HT1080 IDH1KD tx = kills HT-1080 cells with IDH1 knockdown; 360,000 compounds, 2% hits; Potency, µM (doses to about 46.1 µM), for inactives: at the highest dose activity, negative = toxicity, most hits filed as cytotoxic; HT-1080 IDH1 knockdown viability, ATP luminescence, 48 h;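 note: potency is the fitted concentration of half-maximal effect; 0% = DMSO wells and -100% = cell-free medium wells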
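Viability of IDH1-knockdown HT-1080 fibrosarcoma cells was assessed by CellTiter-Glo after 48 h at 37 °C with titrated compound; concentration-effect curves were classified by fit quality and response size.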
IL1B secr inh = blocks inflammasome-driven IL-1 beta release; THP-1 LPS/ATP IL-1B secretion, AlphaLISA, 16 h; hits give low values; AID 743279; activity change, % at 57.5 µM; 360,000 compounds, 4.7% hits; in the data active = activity change below about -50%; inconclusive = mostly about -30% to -49%
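Secreted IL-1B measured by AlphaLISA bead assay after 16 h compound exposure of THP-1 cells; compounds (final up to 57.5 uM) added 1 h before LPS (250 ng/mL) and ATP (1.25 mM) stimulation; lower signal means less secretion.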
TDP1 cell CPT = DT40-hTDP1 cell growth loss with CPT | chicken DT40 Tdp1-/-;hTDP1 cells + 20 nM CPT, ATP luminescence, 48 h | Potency, µM (doses to about 46.2 µM), for inactives: at the top dose activity change, negative = growth inhibition, hits mostly inhibitors | 420,000 compounds, 12% hits | AID 686979; note: potency is the fitted concentration of half-maximal effect; nearly all actives have a fitted effect of over 55% in size
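Cell growth measured by CellTiter-Glo luminescence after a minimum 48 h, 37 C compound exposure with 20 nM CPT in Tdp1-knockout DT40 cells stably expressing hTDP1, seeded 400/well; qHTS titration format.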
Active calls of the source: *; i = inactive; ? = inconclusive; . = not tested or not shown; [ ] = remark or other dose. An excerpt weighted towards active compounds, which were near 19% of everything screened. Unless noted, calls come from the whole dose curve; as a rule, active = well fitted curve in the direction sought with a large enough effect; inconclusive = small, poorly fitted or top-dose-only effect, or another doubt; inactive = no such curve, though single readings can be large; an effect the other way counts as inactive or inconclusive. Unless noted, % is set by controls: 0 for no effect and ±100 for the full control effect.

SMILES | DT40 TDP1 no CPT | ELG1 repair inh | HT1080NT lethal | HT1080 IDH1KD tx | IL1B secr inh | TDP1 cell CPT
O=C(C1=C[C@@H](C2CCCCC2)C[C@@H](OCc2ccc(CO)cc2)O1)N1CCN(Cc2ccccc2)CC1 | 16µM* | ? | ? | ? | -59* | 21µM*
CC(=O)Cc1nsc(NC(=O)c2ccc(-c3cc(C(F)(F)F)ccc3Cl)o2)n1 | 13µM* | -17% | 11µM* | 11µM* | 16 | 21µM*
CC(C)Cc1nc(SCC(=O)N2CCCC2)c2c(=O)n(C)c(=O)n(C)c2n1 | -1% | -1% | 0% | 1% | 49 | -4%
OCCSc1nc(-c2cccnc2)nc2ccccc12 | ? | ? | ? | ? | -17 | ?
NC(Cc1ccc(F)cc1)c1csc(Nc2ccc(C(=O)c3ccccc3)cc2)n1 (centres undefined) | ? | . | ? | 15µM* | . | ?
CCc1ccccc1NC(=O)CN1C(=O)COc2ccc(S(=O)(=O)Nc3ccccc3)cc21 | 26µM* | . | . | . | . | 18µM*
COCCNC(=O)CSc1cn(CC(=O)N2CCCCCC2)c2ccccc12 | 0.52µM* | . | . | . | . | ?
CCOC(=O)c1c(NC(=O)C(C)OC(=O)c2ccc(NC(=O)CC#N)cc2)sc2c1CCCC2 (centres undefined) | ? | ? | -5% | -21% | -80* | 23µM*
COc1cc(C2C(C#N)=C(N)Oc3c2ccc2ccccc32)ccc1OCC(=O)Nc1ccc(C)cc1 (centres undefined) | ? | ? | -16% | -17% | -7 | ?
Cc1ccc(-c2nc(-c3cc4cccc(OCc5cccc(C)c5)c4oc3=O)no2)cc1 | 9.2µM* | . | . | . | . | ?
Cc1cc(C)cc(NS(=O)(=O)c2ccc(-c3cc(C)no3)cc2)c1 | 1.2µM* | . | . | . | . | 1.3µM*
Cc1cc(/C=N/n2cnnc2)c(C)n1-c1ccc(OCc2ccc(Cl)cc2Cl)cc1 | 5.8µM* | ? | 23µM* | -24%[9.24 µM] | -80* | 7.3µM*
O=C(Nc1nc2ccccc2n1CCN1CCCCC1)c1ccco1 | ? | 2% | 9% | 13% | 0 | ?
OC(c1ccccc1)(c1nc(-c2ccccc2)cs1)C(F)(F)F (centres undefined) | 21µM* | . | 21µM* | ? | -29 | 18µM*
C/C(=N\Nc1nc(N2CCCCCC2)nc(N2CCCCCC2)n1)c1ccccc1 | ? | -5% | 0% | -2% | -9 | ?
C[C@H](CO)N1C[C@H](C)[C@@H](CN(C)Cc2ccc(Cl)c(Cl)c2)Oc2c(NC(=O)CCC(F)(F)F)cccc2C1=O | 12µM* | 0% | -24% | -14% | -70* | 18µM*
COc1ccccc1C(=O)Nn1c(C)nc2ccccc2c1=O | ? | -1% | 1% | -5% | -6 | 10µM*
O=[N+]([O-])c1ccc(NCCCc2ccccc2)cc1 | 18µM* | . | -7% | 0% | -18 | ?
Cc1[nH]c(=O)[nH]c(=O)c1S(=O)(=O)N1CCCC(C(=O)N2CCN(c3ccccc3Cl)CC2)C1 (centres undefined) | -3% | 1% | 10% | 10% | 6 | -2%
Cc1ccc(NC(=O)OC(C)N2CCCCC2)cc1NC(=O)OC(C)N1CCCCC1 (centres undefined) | ? | . | -13% | -10% | ? | -10%
Cc1cc(SCC(=O)N/N=C/c2ccc(O)cc2O)nc2ccccc12 | 4.1µM* | 2% | ? | ? | 118 | ?
N#Cc1ccsc1NC(=O)CN1CCN(c2ccc(O)cc2)CC1 | 10µM* | -23% | ? | -6% | 0 | ?
CCCCCCN1C2=NCCCN2c2ccccc21 | 16µM* | ? | -16% | -22% | -22 | 18µM*
Cc1ccc(S(=O)(=O)NCc2ccccc2)cc1C(=O)NCC(=O)Nc1c(C)cccc1C | 21µM* | . | -4% | -22% | 0 | ?
O=C(NCc1ccco1)C(c1cccs1)N(Cc1ccccc1)C(=O)Cn1nnc2ccccc21 (centres undefined) | ? | -6% | 8% | 12% | -7 | ?
SMILES | DT40 TDP1 no CPT | ELG1 repair inh | HT1080NT lethal | HT1080 IDH1KD tx | IL1B secr inh | TDP1 cell CPT
COc1ccc(O)c(/C=N/NC(=S)NCCc2ccccc2)c1 | ? | ? | 15µM* | ? | -97* | ?
OC(c1ccccc1)(c1nc(-c2ccc3ccccc3c2)cs1)C(F)(F)F (centres undefined) | ? | . | ? | ? | -15 | 21µM*
Cc1ccc(-n2nnnc2CNC(=O)c2ccc3c(c2)OCO3)cc1C | 5% | -8% | -6% | -3% | 19 | -7%
Cc1ccc(OCC(=O)c2ccc(Cl)s2)c([N+](=O)[O-])n1 | 13µM* | 13% | 1% | 5% | -73* | 3.7µM*
CCC1(CC)N=C(c2ccccc2)C(=S)N1 | 12% | 8% | 29% | 9% | 20 | 21%
CCCCC(=O)OCC(=O)Nc1ccc(C)c(F)c1 | -11% | 3% | 2% | 1% | -23 | 3%
COc1ccccc1NC(=O)C1=C(C)Nc2nnnn2C1c1cccc(C)c1 (centres undefined) | ? | 0% | -2% | -4% | -1 | ?
COc1ccc(-n2nc(-c3ccc(C)cc3)c3cnc4cc(F)c(F)cc4c32)cc1 | -15% | . | . | . | . | -3%
O=C(Nc1ccccc1C(=O)Nc1ccc(Br)cn1)c1ccccc1Cl | ? | ? | 1% | -5% | ? | 15µM*
COc1ccc(NC(=O)CN(C)C(=O)c2cccc(S(=O)(=O)Nc3ccccc3Cl)c2)cc1 | 5% | -2% | 9% | 3% | -11 | -11%
C/C(=N\NC(=O)Cn1ccc(C(F)(F)F)n1)c1ccco1 | 4% | 24% | 25% | 13% | 6 | 3%
Oc1ccc(C[C@H]2CN([C@@H](Cc3ccc(O)cc3)CN3CCC[C@@H]3CN3C(=S)NC[C@@H]3Cc3ccccc3)C(=S)N2CCc2ccccc2)cc1 | 10µM* | . | ? | ? | ? | 9.2µM*
